Screening data deposited in PubChem by several laboratories.
PTEN del growth – suppresses growth of cells with PTEN deletion; HCT116 PTEN-null viability, CellTiter-Glo, 60 h; hits give low values; viability, % at 10 µM; 140,000 compounds, 1.2% hits; AID 827;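 active = viability at or below a set limit, 4 SD under the median of all tested compounds, cut at about 3.7% in these data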;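 note: PTEN knockout HCT116 line with beta catenin targeted HCT116 as companion control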
WT yeast gro inh – growth inhibition of WT yeast, mitochondrial fusion screen | mitochondrial fusion phenotypic screen, WT strain | inhibition, % at 10 µM | 190,000 compounds, 2.1% hits | AID 1362; in the data active = inhibition above about 58%; tested in S. cerevisiae
DAT uptake mod – human DAT dopamine uptake with cocaine, either direction; 110,000 compounds, 1.3% hits; LLC-PK1 hDAT cells, [14C]-dopamine uptake with cocaine IC80; actives deviate in either direction; Q01959; B-score at 10 µM;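 active = Z score or B-score, a plate-position-corrected score, falls beyond the plate's 99.7% confidence bounds, in either direction; inactive = both scores lie inside the 99.7% bounds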;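 note: scored against the spread of the other compound wells on the same plate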
Target sequence (Q01959 whole entry, looked up): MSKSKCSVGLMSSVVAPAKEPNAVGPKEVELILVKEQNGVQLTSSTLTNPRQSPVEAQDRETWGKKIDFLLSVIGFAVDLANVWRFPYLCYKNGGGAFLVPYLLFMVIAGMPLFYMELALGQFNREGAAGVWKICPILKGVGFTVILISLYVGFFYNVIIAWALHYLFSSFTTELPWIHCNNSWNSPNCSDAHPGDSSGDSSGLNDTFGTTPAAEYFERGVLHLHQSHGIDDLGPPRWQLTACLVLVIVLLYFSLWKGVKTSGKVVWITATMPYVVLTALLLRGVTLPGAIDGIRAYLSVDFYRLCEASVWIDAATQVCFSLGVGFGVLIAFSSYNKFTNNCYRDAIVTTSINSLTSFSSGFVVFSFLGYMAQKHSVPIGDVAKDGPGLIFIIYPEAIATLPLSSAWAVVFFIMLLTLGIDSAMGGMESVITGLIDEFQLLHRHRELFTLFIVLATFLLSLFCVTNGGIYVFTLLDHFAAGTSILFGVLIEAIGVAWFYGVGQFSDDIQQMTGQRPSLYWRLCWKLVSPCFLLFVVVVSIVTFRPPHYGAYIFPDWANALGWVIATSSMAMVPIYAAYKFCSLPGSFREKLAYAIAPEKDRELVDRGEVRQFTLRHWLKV
HCT116 bCat-KO – beta-catenin-lacking colon tumor cell growth suppression; AID 818; 140,000 compounds, 1.5% hits; viability, % at 10 µM; HCT116 beta-catenin knockout viability, CellTiter-Glo, 60 h; hits give low values;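 active = viability at or under a set limit, the compound median less 4 SD, cut at about 6% in these data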;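 note: 0% = Hyamine 1622 control at 20 µM and 100% = untreated cell control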
Active calls of the source: *; / = no result given; ! = not active in a repeat. In the library only some 3.6% were active in any assay of this set; here they are far more common.

SMILES	PTEN del growth	WT yeast gro inh	DAT uptake mod	HCT116 bCat-KO
O=C(CCc1ccc(S(=O)(=O)NCc2ccccc2)cc1)NCC1CCCO1 (centres undefined)	97	-13	/	98
CC1CC(C)(C)Nc2ccc(N=O)cc21 (centres undefined)	/	75*	/	/
CCOC(=O)c1cc(-c2ccc(OC)cc2OC)nn1-c1ccc(C(=O)O)cc1	/	-9	/	/
CCNC(=S)N(CCc1c(C)[nH]c2ccc(Cl)cc12)Cc1ccco1	/	78*	/	/
CP(C)(=O)CCP(=O)(c1ccccc1)c1ccccc1	89	7	/	84
Cc1cc(N2CCCC(C(=O)Nc3cccc4ccccc34)C2)n2ncnc2n1 (centres undefined)	/	-3	/	/
O=C(Oc1ccc(-c2nnco2)cc1)N(c1ccccc1)c1ccccc1	97	58*	0.92	97
Cc1ccc(NC(=S)NCCc2ccccc2)c(C)c1	72	70*	/	71
COc1ccc2cc(C(c3nnnn3C(C)(C)C)N3CCc4ccccc4C3)c(=O)[nH]c2c1 (centres undefined)	4	4	/	3.5*
O=c1c2c3c(sc2nc(NCCO)n1CCc1ccccc1)CCCCC3	27	70*	/	31
COC(=O)c1cn(-c2ccccc2)nc1-c1ccncc1	90	9	1.8*	86
CC(C)(C)NC(=O)CN(C(=O)CN1C(=O)C(=O)c2ccccc21)C(C)(C)C	/	5	/	/
COc1ccc(Cn2c(SC)nc3ccccc32)cc1[N+](=O)[O-]	81	-5	0.93	84
COC(=O)c1cc(NC(=O)Nc2cccc(Cl)c2)ccc1Cl	3.4*	-15	-0.52	3.8*
CCOc1ccc(C(c2c(NC(=O)c3ccccc3)sc(C)c2C)N2CCN(C)CC2)cc1 (centres undefined)	50	78*	/	44
NC(=S)N/N=C/c1ccc(-c2cc(Cl)ccc2Cl)o1	81	72*	-1	75
COc1ccc(S(=O)(=O)Nc2ccccc2C(F)(F)F)cc1	93	-15	0.5	103
CC(C)c1ccc(NC(=S)N(C)CCc2ccccn2)cc1	/	74*	/	/
CC1=NN(C(N)=S)C(=O)C1N=Nc1ccccc1 (centres undefined)	/	70*	/	/
COc1cccc(-c2nc(OC(C)C)c3ccccc3n2)c1	61	61*	1.2	56
CCOC(=O)N1CCC(NC(=O)c2cn(-c3ccc(OC)cc3)c(=O)c3ccccc23)CC1	99	-5	2.2*	92
CCOC(=O)c1cnc2ccc(OC)cc2c1Nc1ccc2c(c1)OCCO2	31	77*	-0.13	36
CCC(=O)OCCNc1cc(Sc2nc3ccccc3[nH]2)c2nonc2c1[N+](=O)[O-]	1.5*	8	/	1.7*
Oc1ccc(CN2CCCCC2)c2cccnc12	1.2*	-9	-0.24	2.3*
COc1ccc(OC)c(N(CC(=O)Nc2cccnc2)S(=O)(=O)c2ccc(OC)c(OC)c2)c1	99	-4	-2.7*!	103
SMILES	PTEN del growth	WT yeast gro inh	DAT uptake mod	HCT116 bCat-KO
Cc1ccc(NC(CNS(=O)(=O)c2ccc(Cl)cc2)c2ccccc2)cc1 (centres undefined)	37	88*	0.025	24
O=c1cc(/N=C/c2coc3c(ccc4ccccc43)c2=O)[nH]c(=S)[nH]1	95	-5	/	93
COc1ccccc1C(=O)N1CCN(Cc2nc(CC3CC3)no2)CC1	/	11	/	/
C=C(C)COc1ccc(-c2nc(N)nc(C)c2Oc2ccccc2OC)c(O)c1	87	73*	0.18	86
Cc1ccc(C(=O)NCC(=O)OCC(=O)NC2CCCC(C)C2C)s1 (centres undefined)	/	-21	/	/
COc1cccc(CN2CCN(Cc3ccc(O)cc3)CC2CCO)c1 (centres undefined)	/	-7	/	/
Cc1cccc(C)c1NC(=O)NC1(C(=O)N2CCOCC2)CCCCC1	/	-12	/	/
Cc1ccc2c(C)c(C(=O)Nc3c(C)n(C)n(-c4ccccc4)c3=O)oc2c1C	89	-14	/	90
CC(=O)Nc1ccc(N2C(C(C)=O)=NN(c3ccccc3)C2c2cccs2)cc1 (centres undefined)	91	25	-0.49	90
O=C(NC(=S)Nc1ccc(S(=O)(=O)NC2CCCCC2)cc1)c1cccs1	79	64*	/	87
O=C(O)C1CCCN1c1ncccc1[N+](=O)[O-] (centres undefined)	/	7	/	/
O=c1c2c(-c3ccco3)csc2nc(SCc2cn3cccnc3n2)n1-c1ccccc1	42	-11	-0.016	61
Cc1ccc(NC(=O)CCC(=O)NNC(=O)c2ccccc2[N+](=O)[O-])c(C)c1	/	-14	/	/
CCCC[n+]1ccn(-c2nc3ccccc3nc2[N-]S(=O)(=O)c2ccccc2)c1	116	18	-0.013	103
Cc1nc(N2CCN(Cc3ccc4c(c3)OCO4)CC2)c2cc(-c3ccccc3)sc2n1	/	70*	/	/
